According to the supplement of paper PMC6555819:

Tests used:
Test in all cases: PBM binding z-score (relative to random genomic background probes); higher = stronger binding; sequences stand for … in GC…GCGATTGACAGCGTAGAATGAAGG
[1] = test system: FXR:RXRa (NR concentration 270 nM, RXRa partner concentration 90 nM)
Method in brief: (§1)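 Probes were double-stranded and carried 34-nt variable regions with direct-repeat seeds, single-nucleotide variants, half-site ablations and random human genomic background sequences, printed on custom Agilent 4×180K protein-binding microarrays. Arrays were incubated 1 h with ligand-free nuclear receptor dimers in PBS pH 7.4, 2% milk, 0.02% Triton X-100, 1 mM DTT, 0.2 mg/mL BSA and 0.4 mg/ml salmon testes DNA. Antibodies against each partner (one per run) detected binding, and scanned fluorescence was regression-normalized. Binding z-scores use the random background probes as reference.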

[2] = test system: LXRa:RXRa (NR concentration 270 nM, RXRa partner concentration 90 nM)
Method in brief: as §1

[3] = test system: LXRa homodimer (NR concentration 270 nM)
Method in brief: as §1

[4] = test system: LXRb:RXRa (NR concentration 270 nM, RXRa partner concentration 90 nM)
Method in brief: as §1

[5] = test system: LXRb homodimer (NR concentration 270 nM)
Method in brief: as §1

[6] = test system: PPARa:RXRa (NR concentration 270 nM, RXRa partner concentration 90 nM)
Method in brief: as §1

[7] = test system: PPARg:RXRa (NR concentration 180 nM, RXRa partner concentration 90 nM)
Method in brief: as §1

[8] = test system: PPARg:RXRa 270nM:90nM, anti-RXR (NR concentration 270 nM, RXRa partner concentration 90 nM)
Method in brief: as §1

[9] = test system: PPARg:RXRa 30nM:10nM, anti-RXR (NR concentration 30 nM, RXRa partner concentration 10 nM)
Method in brief: as §1

[10] = test system: PPARg:RXRa 90nM:30nM, anti-RXR (NR concentration 90 nM, RXRa partner concentration 30 nM)
Method in brief: as §1

[11] = test system: PPARg:RXRa DBDmut IVT, anti-RXR (DBD mutation: RXRa K156A/R161A, NR concentration 270 nM, RXRa partner concentration 90 nM)
Method in brief: as §1

[12] = test system: PPARg:RXRa IVT, anti-PPARg (NR concentration 270 nM, RXRa partner concentration 90 nM)
Method in brief: as §1

[13] = test system: PPARg DBDmut:RXRa IVT, anti-PPARg (DBD mutation: PPARg1 K132A/R137A, NR concentration 270 nM, RXRa partner concentration 90 nM)
Method in brief: as §1

[14] = test system: PPARg DBDmut IVT, anti-PPARg (DBD mutation: PPARg1 K132A/R137A, NR concentration 270 nM)
Method in brief: as §1

[15] = test system: PPARg homodimer (NR concentration 180 nM)
Method in brief: as §1

[16] = test system: PXR:RXRa (NR concentration 270 nM, RXRa partner concentration 90 nM)
Method in brief: as §1

[17] = test system: PXR homodimer (NR concentration 270 nM)
Method in brief: as §1

[18] = test system: RARa:RXR (NR concentration 270 nM, RXRa partner concentration 90 nM)
Method in brief: as §1

[19] = test system: RARa homodimer (NR concentration 270 nM)
Method in brief: as §1

[20] = test system: RARb:RXRa (NR concentration 270 nM, RXRa partner concentration 90 nM)
Method in brief: as §1

Sequence | PBM binding z-score [1] | PBM binding z-score [2] | PBM binding z-score [3] | PBM binding z-score [4] | PBM binding z-score [5] | PBM binding z-score [6] | PBM binding z-score [7] | PBM binding z-score [8] | PBM binding z-score [9] | PBM binding z-score [10] | PBM binding z-score [11] | PBM binding z-score [12] | PBM binding z-score [13] | PBM binding z-score [14] | PBM binding z-score [15] | PBM binding z-score [16] | PBM binding z-score [17] | PBM binding z-score [18] | PBM binding z-score [19] | PBM binding z-score [20]
TAGCCTAGGTCATGGGCCGGTATACCACGCGAAC | 4.76 | 3.42 | 0.261 | 2.72 | 0.0172 | 4.23 | 3.35 | 3.56 | 0.856 | 2.46 | 1.46 | 3.44 | -0.00724 | -0.404 | 1.23 | 1.8 | -0.488 | 2.94 | -0.0532 | 3.9
CAAACGAGGGCATGAGTTGATAGCAAATGCCGAT | 0.718 | 0.454 | -0.447 | 0.313 | -0.289 | 1.86 | 1.7 | 1.88 | 0.402 | 1.12 | 2.71 | 2.88 | 0.524 | -0.353 | 0.909 | 0.572 | -0.0239 | 0.752 | -0.274 | 2.24
CCTTACGTGTCACGAGGTTATAGCACGACGAGCG | 1.42 | 1.62 | 0.447 | 1.29 | 0.663 | 2.43 | 2.05 | 1.6 | 0.219 | 0.814 | 2.43 | 2.16 | 0.0495 | 0.563 | 1.81 | 1.5 | 0.447 | 1.97 | 0.817 | 1.78
GCTAGTTGGTCAGTAAGAGGTCACACACCGGTCG | 2.76 | 3.64 | 4.57 | 3.51 | 0.636 | 3.99 | 1.86 | 2.95 | 1.14 | 2.34 | 0.963 | 2.75 | 0.167 | 0.349 | 2.96 | 4.78 | 1.57 | 5.53 | 2.06 | 3.73
CCAGACAGGTGAAAGGTAACGCAGTCTGGTACGC | 0.748 | 0.83 | -0.423 | 0.898 | -0.326 | 3.57 | 5.87 | 6.19 | 4.19 | 6.4 | 2.46 | 3.24 | -0.31 | 0.017 | 1.67 | 0.869 | -0.124 | 2.01 | 0.457 | 1.47
CAAACTAGGTCAAGAGGTCAAAGTCCGCTTCCCG | 7.09 | 6.37 | 6.55 | 5.7 | 1.96 | 6.67 | 9.95 | 8.33 | 6.28 | 8.63 | 8.49 | 8.35 | 2.14 | 1.19 | 6.92 | 6.2 | 2.86 | 7.83 | 3.01 | 5.53
ATGTCTAGGTAAAAGTTCAGTGAATCCCGAGGAT | 0.745 | 1.33 | 1.16 | 0.843 | 0.542 | 3.76 | 7.03 | 6.9 | 5.57 | 7.4 | 1.33 | 3.13 | 0.931 | 0.765 | 1.17 | 1.87 | 1.49 | 1.77 | 0.698 | 2.39
GCACATAGGTAATACAAGGTGAAAGTCCGATTGT | 0.681 | 2.96 | 0.0603 | 0.767 | -0.39 | 1.47 | 0.894 | 0.539 | 0.253 | 0.343 | 0.57 | 1.1 | 0.738 | 0.527 | 0.516 | 0.612 | -0.214 | 1.59 | 0.568 | 0.552
ATCTCTAGGAAAAGATAGTTCAGTGAATGCAAAT | 0.351 | 0.417 | 0.457 | 0.247 | 0.273 | -0.0453 | 0.305 | -0.0709 | 0.0801 | -0.0493 | -0.409 | -0.0598 | 0.523 | 0.248 | -0.459 | 0.432 | 0.918 | -0.0188 | 1.07 | 0.49
CCAGACAGGTGAAAGGGAACTCAGTCTGGTACGC | -0.208 | -0.0389 | -0.366 | -0.0234 | -0.681 | 1.63 | 2.51 | 3.24 | 1.06 | 2.69 | 1.08 | 1.02 | 0.273 | -0.448 | 0.717 | -0.0959 | -0.23 | 0.13 | 0.262 | 0.537
ACTTATGGGTCAACGAGGTTATAGCACGCGTATA | 5.3 | 4.47 | 0.915 | 3.85 | 0.967 | 5.33 | 6.12 | 5.78 | 2.91 | 5.01 | 6.33 | 5.8 | 1.52 | 2.09 | 2.41 | 4.34 | 1.69 | 4.3 | 1.76 | 3.89
CCGACTGGGGCAAGGATACCATAACGCACAGCCA | -0.419 | -0.243 | -0.0407 | -0.588 | -1.01 | 0.158 | 1.6 | 1.16 | -0.149 | 0.515 | 2.53 | 2.44 | -1.12 | -0.391 | 0.238 | -0.678 | -0.593 | -0.387 | 0.23 | 0.558
CAAACTAGGTCAAGAAAGGTCAAAGTCGAATGAC | 7.13 | 7.84 | 7.14 | 6.98 | 2.48 | 6.35 | 8.96 | 7.74 | 5.91 | 7.85 | 8.14 | 8.39 | 1.43 | 1.46 | 4.85 | 6.73 | 3.25 | 7.01 | 3.23 | 5.44
CAAACTAGGTCAAGGTCGAAGTCGGTTTGTGCCA | 4.68 | 3.03 | 0.706 | 2.37 | -0.00931 | 5.05 | 8.77 | 7.1 | 5.52 | 7.19 | 8.51 | 8.63 | 2.92 | 2.06 | 3.02 | 2.71 | 0.704 | 3.14 | 0.902 | 4.47
